This passage reports binding signal results from paper PMC4242493, “Sequence specificity incompletely defines the genome-wide occupancy of Myc”.

Whole data set: some 33,000 sequences, median “normalized occupancy” near 0.075, cut for the highest 2% near 0.095. This excerpt belongs to a sample that is enriched for the highest values.

Sequence of MaxL homodimer (P61244 whole entry): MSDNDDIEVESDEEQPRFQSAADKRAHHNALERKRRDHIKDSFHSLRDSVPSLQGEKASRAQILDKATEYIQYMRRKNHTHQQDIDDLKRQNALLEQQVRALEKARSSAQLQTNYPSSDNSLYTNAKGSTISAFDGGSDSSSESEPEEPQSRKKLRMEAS

For the test, the target named is MaxL homodimer (Homo sapiens, UniProt P61244 1-160). As to the kind of experiment: universal protein-binding microarray (PBM); PBS-based mixture, 10 nM His-tagged protein dimer, 2% milk, 200 ng/uL BSA, 50 ng/uL salmon testes DNA, 0.02% TX-100; detection with Alexa 488 anti-His antibody;; high values mean tight binding. The note with it: protein: recombinant; tags: C-terminal His-tag (pET21a); chain copies: 2; dsDNA, one strand shown. In outline:
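A His-tagged protein dimer at 10 nM was incubated on Agilent 4 x 44 K arrays of the 'all 10-mer' universal design, then labelled with 10 ng/μL fluorophore-conjugated anti-His antibody and scanned on a GenePix 4400A. A fluorescence intensity was assigned to each 8-mer. Binding occupancy is each such intensity normalised to that of the highest-ranked one.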
For the sequence CAACGAGA, the binding signal worked out at 0.0767 normalized occupancy. As to AAGAAGGA, the binding signal was found to be 0.0794 normalized occupancy. Turning to CATCCCTC, the binding signal was determined as 0.0774 normalized occupancy.

For CGCGTTGC, the binding signal came to 0.0781 normalized occupancy. Turning to GTGTGTGA, the binding signal turned out to be 0.0839 normalized occupancy.

CTCGTGGC: the binding signal is 0.119 normalized occupancy. With AGTGCTGC, the binding signal was 0.072 normalized occupancy. On to CCCCATGA, for which the binding signal worked out at 0.0895 normalized occupancy. As for ATGCCCCA, the binding signal came to 0.0786 normalized occupancy. In the case of ACGCGCCT it was 0.0828 normalized occupancy; in that of ATGATAAA, 0.0793 normalized occupancy; in that of ACATGTGA, 0.166 normalized occupancy. In the case of CGTGTGCA it was 0.0981 normalized occupancy; in that of CCCATGAA, 0.0827 normalized occupancy; in that of AGCATGAA, 0.0874 normalized occupancy. The figure for AAACATCC is 0.0762 normalized occupancy; for ACATTTGA it is 0.0788 normalized occupancy. As for ACTACTAT, the binding signal came to 0.0796 normalized occupancy. The figure for CTACACAC is 0.093 normalized occupancy; for GGCGTTCA it is 0.0718 normalized occupancy; for CACGCATA it is 0.0976 normalized occupancy. For CCAACAAG, the binding signal turned out to be 0.0776 normalized occupancy. As to GGCATGAA, the binding signal worked out at 0.081 normalized occupancy. Turning to CGTTGCCA, the binding signal stood at 0.0801 normalized occupancy. Consider ATGAGGGG, for which the binding signal worked out at 0.0902 normalized occupancy. The figure for CCTATTAA is 0.0743 normalized occupancy. AACGCGCG: the binding signal was determined as 0.0803 normalized occupancy. ATGAGAAA: the binding signal was 0.0743 normalized occupancy. On to ACCCCATA, for which the binding signal came to 0.0838 normalized occupancy.

Take ACGAAAAG: the binding signal amounted to 0.0718 normalized occupancy. Regarding AGGAACAG, the binding signal is 0.0793 normalized occupancy. Turning to CTCAATCA, the binding signal was 0.0801 normalized occupancy. As to ACGGCATA, the binding signal was 0.0754 normalized occupancy. The figure for AATGGTTA is 0.0807 normalized occupancy.

CGCCCATC: the binding signal came out at 0.0733 normalized occupancy. On to CCTAAGGA, for which the binding signal amounted to 0.0757 normalized occupancy. As for GACGTGCC, the binding signal came to 0.0841 normalized occupancy. The figure for CCCATGCC is 0.0969 normalized occupancy; for CGGCAGCC it is 0.0724 normalized occupancy; for CCACGCAC it is 0.0964 normalized occupancy.

Turning to AACATGCG, the binding signal was 0.101 normalized occupancy. In the case of ACGATTTC it was 0.0741 normalized occupancy. Take GCACACAC: the binding signal is 0.0907 normalized occupancy. In the case of ACACATGA it was 0.107 normalized occupancy; in that of CCTCATGC, 0.109 normalized occupancy; in that of CGATGATA, 0.0772 normalized occupancy. As to CCTGCAGG, the binding signal came out at 0.074 normalized occupancy. Take ATCGCATA: the binding signal was 0.082 normalized occupancy. On to CACATCTG, for which the binding signal is 0.0871 normalized occupancy. The figure for ACTAACCT is 0.0752 normalized occupancy. The figure for ATAGCGTC is 0.0734 normalized occupancy; for GACATGAC it is 0.0811 normalized occupancy; for GCCAACCC it is 0.08 normalized occupancy. The figure for CCACGACG is 0.0811 normalized occupancy; for CGTGTATA it is 0.0906 normalized occupancy; for ATCCACAT it is 0.0977 normalized occupancy. For AGTCATGA, the binding signal stood at 0.0829 normalized occupancy. Turning to AGCACGTC, the binding signal is 0.081 normalized occupancy.

In the case of CGTAACGC, the binding signal amounted to 0.0778 normalized occupancy. GCATGCGC: the binding signal was determined as 0.121 normalized occupancy. The figure for CACGTTTC is 0.105 normalized occupancy; for GCATCACA it is 0.0871 normalized occupancy; for CGTGCTCC it is 0.085 normalized occupancy. On to CAAAATGG, for which the binding signal worked out at 0.0769 normalized occupancy. For GACATCCC, the binding signal came out at 0.0774 normalized occupancy.

Consider ACACGCAA, for which the binding signal came out at 0.087 normalized occupancy.

Turning to ACACGTGC, the binding signal was 0.567 normalized occupancy. For CCACGTTA, the binding signal worked out at 0.105 normalized occupancy. In the case of CTGCTCCC it was 0.0741 normalized occupancy. In the case of GAGCGTGA it was 0.0923 normalized occupancy; in that of ACGTGAGG, 0.0969 normalized occupancy. The figure for ACACGCGT is 0.13 normalized occupancy.

As for GGTCTGTA, the binding signal amounted to 0.0752 normalized occupancy.

For TCTTTCAA, the binding signal was 0.0757 normalized occupancy.

With ATCGTGTA, the binding signal stood at 0.0829 normalized occupancy.

CCACACGG: the binding signal amounted to 0.0835 normalized occupancy. For CCCTCCTC, the binding signal stood at 0.0734 normalized occupancy.

In the case of AACCAAGT, the binding signal stood at 0.0721 normalized occupancy. In the case of ATCCACGG, the binding signal was 0.0796 normalized occupancy. In the case of GCTAAATA it was 0.079 normalized occupancy; in that of AAAGCATG, 0.104 normalized occupancy; in that of CGCACGCA, 0.0894 normalized occupancy. The figure for ATCGTGTC is 0.0864 normalized occupancy.

In the case of AAGCACTA, the binding signal stood at 0.0755 normalized occupancy. For the sequence ACACACAC, the binding signal worked out at 0.0915 normalized occupancy. For the sequence CGCGTCGA, the binding signal was determined as 0.0756 normalized occupancy.

Turning to GTTGAAGA, the binding signal amounted to 0.082 normalized occupancy. In the case of ATCGTTCG it was 0.0755 normalized occupancy; in that of CAACTATG, 0.0846 normalized occupancy. As for CATGCCCA, the binding signal was 0.0953 normalized occupancy. In the case of TCATGCAA, the binding signal was 0.0829 normalized occupancy. The figure for ACACGCCG is 0.1 normalized occupancy; for GATGGAAC it is 0.0776 normalized occupancy; for CGGTAGCA it is 0.0827 normalized occupancy.

In the case of CATGTGAA, the binding signal is 0.127 normalized occupancy. Consider GGTCGGAC, for which the binding signal is 0.0772 normalized occupancy.

For the sequence ACCGTGCG, the binding signal worked out at 0.0828 normalized occupancy.

Consider ACACGTAT, for which the binding signal was found to be 0.0833 normalized occupancy. ACCACGGG: the binding signal was 0.0834 normalized occupancy. With GTCATGCA, the binding signal worked out at 0.0869 normalized occupancy. In the case of TAAGAGTA it was 0.0797 normalized occupancy; in that of ACATGAGA, 0.0971 normalized occupancy. On to AATAACCC, for which the binding signal was 0.0806 normalized occupancy. GTGCATGA: the binding signal was 0.0961 normalized occupancy. In the case of AGCATGAC it was 0.0962 normalized occupancy. On to GAATTCTA, for which the binding signal worked out at 0.0768 normalized occupancy.

AACATGTG: the binding signal stood at 0.184 normalized occupancy. In the case of CCTGGCTC it was 0.0726 normalized occupancy; in that of GATGCGGC, 0.0788 normalized occupancy. The figure for ACAACTAA is 0.0755 normalized occupancy. In the case of CGTGTTAA it was 0.0819 normalized occupancy; in that of AATGGGGG, 0.0803 normalized occupancy. With GACGTGCA, the binding signal amounted to 0.0797 normalized occupancy. On to ATGCGTAG, for which the binding signal was 0.0832 normalized occupancy.

With CATAAATC, the binding signal came out at 0.0857 normalized occupancy. For the sequence GCATGTTA, the binding signal came out at 0.0976 normalized occupancy. For the sequence ACGTGCGA, the binding signal amounted to 0.093 normalized occupancy. Regarding CTCAGTAC, the binding signal came out at 0.0743 normalized occupancy. The figure for CCACGCTA is 0.0973 normalized occupancy; for GTTAGAAA it is 0.0757 normalized occupancy; for CTCATGCA it is 0.0963 normalized occupancy. As for ATGCGCAT, the binding signal came out at 0.102 normalized occupancy. Regarding CACGCAGC, the binding signal was 0.085 normalized occupancy. The figure for CACGCGCC is 0.116 normalized occupancy; for AGGTGTTA it is 0.0801 normalized occupancy; for ACTGCTTC it is 0.0747 normalized occupancy.

Take GTACGGGA: the binding signal amounted to 0.0747 normalized occupancy. With AAAGCACG, the binding signal is 0.0922 normalized occupancy. For ACATCCTA, the binding signal was determined as 0.0822 normalized occupancy. GATAGTGC: the binding signal came out at 0.0782 normalized occupancy. Turning to ACGTGAAC, the binding signal turned out to be 0.0842 normalized occupancy. Take GCACCAGC: the binding signal was 0.0755 normalized occupancy. The figure for ACTGCATG is 0.0859 normalized occupancy; for CGTGCGCC it is 0.0922 normalized occupancy; for TAGGACTA it is 0.0732 normalized occupancy. In the case of CGCTAATC, the binding signal came to 0.0771 normalized occupancy.

As to ATACATGA, the binding signal worked out at 0.0834 normalized occupancy. The figure for CCGTGTTC is 0.0725 normalized occupancy; for AGGAATTG it is 0.0797 normalized occupancy. With GCGCGCGC, the binding signal is 0.0821 normalized occupancy. Turning to AGATGCAG, the binding signal amounted to 0.0757 normalized occupancy. The figure for ACACCAGT is 0.0764 normalized occupancy; for ACGGCGTC it is 0.0722 normalized occupancy. As to AATGGTCA, the binding signal was 0.0816 normalized occupancy. As to AACATGCT, the binding signal was determined as 0.0905 normalized occupancy.

Consider AATTTTCT, for which the binding signal is 0.0797 normalized occupancy. In the case of ACGTTCGA it was 0.0752 normalized occupancy; in that of ATAATGCC, 0.0813 normalized occupancy. For the sequence ACCAAGCG, the binding signal came to 0.0722 normalized occupancy. In the case of AGTACTAA it was 0.0769 normalized occupancy. The figure for CACGCACC is 0.0913 normalized occupancy. The figure for AACACGTA is 0.083 normalized occupancy; for AGGCGCGC it is 0.0762 normalized occupancy. As for CTTTTGGA, the binding signal amounted to 0.0744 normalized occupancy. Take CGCGTAAC: the binding signal amounted to 0.0752 normalized occupancy. In the case of ATTCAGTA it was 0.0734 normalized occupancy; in that of CTCCCTCC, 0.0789 normalized occupancy. Consider ATCGCGTC, for which the binding signal was found to be 0.0719 normalized occupancy. The figure for ACCATAAG is 0.0853 normalized occupancy; for GTGCTGAA it is 0.0776 normalized occupancy; for GCAGCACA it is 0.0778 normalized occupancy. For CGCACAAA, the binding signal was found to be 0.0718 normalized occupancy.

For AAAACGTG, the binding signal was determined as 0.122 normalized occupancy.

Regarding CATAGGGG, the binding signal is 0.085 normalized occupancy. In the case of GTCATCGA it was 0.0798 normalized occupancy. On to CCCATACA, for which the binding signal worked out at 0.0836 normalized occupancy. In the case of ATACCACG it was 0.0991 normalized occupancy. In the case of AACGAGAC, the binding signal worked out at 0.075 normalized occupancy. With ATGACATC, the binding signal is 0.0827 normalized occupancy.

With GAATGGTA, the binding signal worked out at 0.08 normalized occupancy. Take CACGTTAA: the binding signal was found to be 0.0921 normalized occupancy. For CAGCGCGC, the binding signal was 0.0795 normalized occupancy. The figure for GAGCATGA is 0.0963 normalized occupancy.

For ATACAACA, the binding signal is 0.0788 normalized occupancy.

As for ACGACGTG, the binding signal stood at 0.0963 normalized occupancy.
